# Experimental data reported in the supplement of paper PMC12340641.
# Where a name gives a salt, the structure may show the parent alone.
# How the values were obtained:
# [1] = biological target: IKZF1 (dCK*-IKZF1 fusion in HEK293FT) (UniProt Q13422); experiment: inhibition of IKZF1 HTRF signal (DMSO = 0%, pomalidomide 10 uM = 100%); higher = lower IKZF1 protein level; details: compound concentration: 5 uM, overnight (~20 h)
# Method in brief: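 Values are percent inhibition of IKZF1 signal, normalised plate by plate against vehicle and a reference degrader. HEK293FT cells stably expressing an IKZF1 fusion were seeded at 2000 per well in 384-well plates and exposed to 5 μM compound in single wells overnight at 37 °C. After 30 min lysis at room temperature, lysates were incubated overnight with a commercial HTRF total-IKZF1 antibody kit, and the background-subtracted 665/620 nm time-resolved FRET ratio was read. On each plate, vehicle was set at 0% and the reference degrader at 100%.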
# [2] = system: HEK293FT dCK*-only; experiment: relative growth in counter assay (no AraC = 100%, AraC + DMSO = 0%); higher = more growth rescue independent of IKZF1; details: compound concentration: 5 uM; AraC concentration: 0.3 uM; overnight pretreatment + 4 days AraC
# Method in brief: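 This counter assay used HEK293FT cells expressing only an engineered kinase construct, seeded at 300 per well in 384-well plates. Compound was added at 5 μM 2 h after seeding, and after overnight at 37 °C the cells received a nucleoside suicide substrate at 0.3 μM plus medium for 4 days. On day 5, nuclei stained with Hoechst 33342 were counted by imaging, and relative growth was normalised per plate; wells without suicide substrate were set at 100% and wells with substrate plus vehicle at 0%.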
# [3] = system: HEK293FT dCK*-IKZF1; experiment: relative growth recovery (pomalidomide 10 uM = 100%, DMSO = 0%); higher = more growth rescue (IKZF1 fusion degradation); details: compound concentration: 5 uM; AraC concentration: 0.3 uM; overnight pretreatment + 4 days AraC
# Method in brief: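 HEK293FT cells stably expressing an engineered deoxycytidine kinase–IKZF1 fusion were seeded at 300 per well in 384-well plates and given 5 μM compound 2 h later. After overnight incubation at 37 °C, a nucleoside suicide substrate at 0.3 μM was added with medium for 4 days, and on day 5 Hoechst 33342-stained nuclei were counted by whole-well imaging. Growth recovery was normalised per plate between a reference degrader and vehicle, set to 100% and 0% respectively, and the values are means of duplicates run on different days.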
# Sequence of IKZF1 (dCK*-IKZF1 fusion in HEK293FT) (Q13422 whole entry, looked up, the tested form may be a part): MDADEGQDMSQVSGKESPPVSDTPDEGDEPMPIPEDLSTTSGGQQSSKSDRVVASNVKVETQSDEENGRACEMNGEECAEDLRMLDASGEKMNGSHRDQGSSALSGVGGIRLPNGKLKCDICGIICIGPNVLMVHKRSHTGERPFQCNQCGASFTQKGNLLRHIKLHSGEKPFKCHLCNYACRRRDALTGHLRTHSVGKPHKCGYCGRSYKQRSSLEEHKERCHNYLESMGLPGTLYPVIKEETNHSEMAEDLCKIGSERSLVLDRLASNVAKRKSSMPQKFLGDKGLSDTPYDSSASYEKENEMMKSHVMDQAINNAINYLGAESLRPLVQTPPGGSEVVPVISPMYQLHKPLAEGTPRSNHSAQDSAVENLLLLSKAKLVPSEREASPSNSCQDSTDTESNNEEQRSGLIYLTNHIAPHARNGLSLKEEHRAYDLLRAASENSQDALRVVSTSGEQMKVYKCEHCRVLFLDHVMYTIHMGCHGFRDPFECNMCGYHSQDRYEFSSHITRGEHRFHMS
SMILES,inhibition of IKZF1 HTRF signal [1] [%],relative growth in counter assay [2] [%],relative growth recovery [3] [%]
OC1=C(C[C@]([C@](CO)=O)(O)C[C@@H]4O[C@@]5([H])C[C@H](N)[C@H](O)[C@H](C)O5)C4=C(O)C3=C1C(C2=CC=CC(OC)=C2C3=O)=O [doxorubicin],-9.64,-35.2,-13.8
CCCCC(CC)C/N=C(\N)N/C(N)=N/CCCCCC/N=C(\N)N/C(N)=N/CC(CC)CCCC (configuration not stated) [Alexidine dihydrochloride],63.4,-34.4,-13.3
CC[C@]1(O)C[C@H]2CN(CCc3c([nH]c4ccccc34)[C@@](C(=O)OC)(c3cc4c(cc3OC)N(C=O)[C@H]3[C@@](O)(C(=O)OC)[C@H](OC(C)=O)[C@]5(CC)C=CCN6CC[C@]43[C@@H]65)C2)C1 [Vincristine Sulfate],33.3,-33.5,-12.2
CCCCNC(=O)NS(=O)(=O)c1ccc(C)cc1,-29.8,0.26,-3.39
CC[N+](C)(CC)CCC[n+]1c(-c2ccccc2)c2cc(N)ccc2c2ccc(N)cc21 [propidium-iodide],58.8,-10.7,-3.16
COc1cccc2c(O)c3c(O)c4c(c(O)c3c(O)c12)=C(O[C@H]1C[C@H](N)[C@H](O)[C@H](C)O1)C[C@](O)(C(C)=O)C=4 [Daunorubicin HCl],56.3,-34.8,-13.9
NCCNc1ccc(NCCN)c2c1C(=O)c1ccncc1C2=O.O=C(O)/C=C\C(=O)O.O=C(O)/C=C\C(=O)O [Pixantrone (dimaleate)],-28.2,-13,-1.7
CCCCC/N=c1/ccn(Cc2ccccc2)c2ccccc12,-21.7,-2.74,-2.79
CN1CCN(CCCN2c3ccccc3Sc3ccc(C(F)(F)F)cc32)CC1 [Trifluoperazine  HCl],-1.13,28.7,3.73
COc1ccc(-c2ccc3c(N4CCOC[C@@H]4C)nc(N4CCOC[C@@H]4C)nc3n2)cc1CO,50,-33.9,-13.8
Oc1cccc2cc3cccc(O)c3c(O)c12 [dithranol],-46.9,3.52,-0.86
Cc1c(-c2ccccc2F)[nH]c(N)c1C#N,-50.1,0.99,0.445
O=C(/C=C/c1ccc(O)c(O)c1)OCCc1ccccc1 [caffeic-acid-phenethyl-ester],-31.4,-29,-7.03
Clc1ccc(COC(Cn2ccnc2)c2ccc(Cl)cc2Cl)cc1 (configuration not stated) [Econazole Nitrate],-40.1,3.6,4.02
CC[C@@]1(O)C(=O)OCc2c1cc1n(c2=O)Cc2cc3c(N)cccc3nc2-1 [9-aminocamptothecin],31.3,-33.7,-12.4
CC(NCCC(c1ccccc1)c1ccccc1)c1ccccc1 (configuration not stated) [fendiline],-38,-1.99,2.01
Clc1ccc(COC(Cn2ccnc2)c2ccc(Cl)cc2Cl)cc1 (configuration not stated),-29.1,1.65,0.49
CN(C)CCOC1=Cc2ccccc2Sc2ccc(Cl)cc21 [zotepine],-37.7,2.78,-1.67
CCN1CCN(Cc2ccc(-c3cc4c(N[C@H](C)c5ccccc5)ncnc4[nH]3)cc2)CC1,-37.1,-18.1,-8.18
O=C1Nc2ccc(Cl)cc2[C@@](C#CC2CC2)(C(F)(F)F)O1 [Efavirenz],0.88,-1.3,0.45
O=C1CC[C@H](N2Cc3cc(N4CCN(CC5CCN(c6ccc([C@@H]7c8ccc(O)cc8CC[C@@H]7c7ccccc7)cc6)CC5)CC4)ccc3C2=O)C(=O)N1,-15.2,2.17,9.37
c1cc2c(cc1C1CCCCC1)c1c3n2CCNC3CCC1 (configuration not stated) [tetrindole],-27.2,-33,-9.3

SMILES,inhibition of IKZF1 HTRF signal [1] [%],relative growth in counter assay [2] [%],relative growth recovery [3] [%]
C[n+]1c2cc(N)ccc2cc2ccc(N)cc21,69.3,-34.9,-15
O=C(NCc1ccc(OC(F)(F)F)cc1)C1c2ccccc2C(=O)N1C1CCOCC1 (configuration not stated),-25.8,-2.6,-1.02
Cc1cccc(CCN2CCC(C(=O)c3ccc(NS(C)(=O)=O)cc3)CC2)n1,-18.6,-7.85,-0.45
C=C(NNC(=S)NNC(=S)Nc1ccccc1Cl)c1ccccn1,0.77,-34.8,-12.8
CC(C)/N=c1/cc2n(-c3ccc(Cl)cc3)c3ccccc3nc-2cc1Nc1ccc(Cl)cc1 [Clofazimine],6.09,3.02,-0.03
CCCCCCCCCCCC1=C(O)C(=O)C=C(O)C1=O [embelin],-30.8,-6.94,-3.97
COC1=C(OC)C(=O)C(CCCCCCCCCCO)=C(C)C1=O,41.8,-5.9,-2.21
COc1ccc(Cl)cc1C(=O)NCCc1ccc(C(=O)O)cc1 [meglitinide],-37.6,-0.23,-1.25
CCCCCCc1ccc(O)cc1O,-30.8,4.87,2.99
Nc1c2ccccc2nc2ccccc12,58.6,-34.8,-14
CCC(=O)O[C@@H]1CC(=O)O[C@H](C)C/C=C/C=C/[C@H](OC(C)=O)[C@H](C)C[C@H](CC=O)[C@H](O[C@@H]2O[C@H](C)[C@@H](O[C@H]3C[C@@](C)(OC(C)=O)[C@@H](OC(=O)CC)[C@H](C)O3)[C@H](N(C)C)[C@H]2O)[C@H]1OC [Midecamycin Acetate],-24.1,2.69,0.995
CN(C)C(=O)C(CCN1CCC(O)(c2ccc(Cl)cc2)CC1)(c1ccccc1)c1ccccc1 [Loperamide HCl],3.48,-7.07,-1.04
Cc1cc(C2CCCCC2)n(O)c(=O)c1,-23.8,-24.9,-10.6
O=C(/C=C/c1ccc2ccccc2n1)c1ccncc1,-36.5,-35.1,-15
COC(=O)C1=C(C)NC(C)=C(C(=O)OC/C=C/c2ccccc2)C1c1cccc([N+](=O)[O-])c1 (configuration not stated) [Pranidipine],13.9,-3.72,-0.3
O=C(Nc1ccc(S(=O)(=O)Nc2ccccc2Cl)c(Cl)c1)c1ccccn1,25.4,1.67,-1.18
CCOC(=O)Nc1ccc2c(c1)N(C(=O)CN(C)C)c1ccccc1CC2 [Tiracizine],1.99,0.34,-0.145
CC/C(=C(\c1ccc(O)cc1)c1ccc(OCCN(C)C(=O)COCCOCCOCCOc2cccc(C(=O)c3csc([C@@H]4CCCN4C(=O)[C@@H](NC(=O)[C@H](C)NC)C4CCCCC4)n3)c2)cc1)c1ccccc1,13.9,-31.8,-11.5
CCc1oc2ccccc2c1C(=O)c1cc(Br)c(O)c(Br)c1,11.6,-6.05,-2.28
CC[C@@]1(O)C(=O)OCc2c1cc1n(c2=O)Cc2cc3c(CN(C)C)c(O)ccc3nc2-1 [Topotecan HCl],54.2,-34.6,-13.3
CC(C)n1nc(-c2ccc3oc(N)nc3c2)c2c(N)ncnc21,83.3,-33.3,-12.4
COc1ccc2c(C)nc(Nc3nc(C)c(C)c(O)n3)nc2c1 [madrasin],-28.1,6.01,0.18

SMILES,inhibition of IKZF1 HTRF signal [1] [%],relative growth in counter assay [2] [%],relative growth recovery [3] [%]
CC(CN(C)C)CN1c2ccccc2Sc2ccccc21 (configuration not stated) [trimeprazine],15.3,7.5,-1.37
COC(=O)Nc1ccc(-c2nc(N3CCOCC3)c3cnn(C4CCN(Cc5cccnc5)CC4)c3n2)cc1,-7.75,-33,-12.9
CC(C)(C)c1ccc(C(O)CCCN2CCC(C(O)(c3ccccc3)c3ccccc3)CC2)cc1 (configuration not stated),-24.6,-9.63,-1.42
OCCN1CCN(CCCN2c3ccccc3Sc3ccc(C(F)(F)F)cc32)CC1,-11.9,12,3.6
CCCCOC(=O)c1ccc(N)cc1,-30.3,-2.73,-0.295
CCCCCCCCCCC(CO)CCCCCCCC (configuration not stated) [2-Octyldodecan-1-ol],-45,-4.55,-2.31
CN(C)CCN1C(=O)c2cccc3cc(N)cc(c23)C1=O [Amonafide],27.6,-32.4,-11.7
COc1cc([C@@H]2c3cc4c(cc3[C@@H](O[C@@H]3O[C@@H]5COC(c6cccs6)O[C@H]5[C@H](O)[C@H]3O)[C@H]3COC(=O)C23)OCO4)cc(OC)c1O (some centres not stated) [Teniposide],-45.1,-34.3,-12.5
COC1=C2C[C@@H](C)C[C@H](OC)[C@H](O)[C@@H](C)/C=C(\C)[C@H](OC(N)=O)[C@@H](OC)/C=C\C=C(/C)C(=O)NC(=CC1=O)C2=O [Geldanamycin],57.7,-32.6,-11.4
Clc1cccc(Cl)c1CSc1nnc(-c2cnccn2)s1 [yoda-1],3.26,-3.89,-4.05
CN(C)CCC=C1c2ccccc2CCc2ccccc21 [Amitriptyline HCl],22.6,6.15,-1.42
C=C1C(=O)O[C@@H]2C=C(C)CCC=C(C)CC[C@@H]12 [costunolide],-26.8,-18.2,-0.955
Oc1c(Cl)cc(Cl)c2cccnc12,-21.5,-3.56,-0.1
Clc1ccc2c(NCCNc3ccnc4cc(Cl)ccc34)ccnc2c1,-19.4,-2.86,-1.39
CN(Cc1cnc2nc(N)nc(N)c2n1)c1ccc(C(=O)N[C@@H](CCC(=O)O)C(=O)O)cc1,-18.9,-31.2,-10.1
CCCC(=O)C1CCN(c2ncnc3c2CN(C(=O)c2ccc(-c4ccccc4)cc2)CC3)CC1,-10.8,18,4.94
O=C(Nc1ccc(S(=O)(=O)C(F)(F)F)cc1)C1=CCN(c2ncccc2C(F)(F)F)CC1,-40.9,62.2,53.1
CN1CCC[C@@H]1CCO[C@](C)(c1ccccc1)c1ccc(Cl)cc1,-21.3,6.03,-3.56
COC(=O)C1=C(C)NC(C)=C([N+](=O)[O-])C1c1ccccc1C(F)(F)F (racemic),-43.6,-7.91,-0.605
C1CCC(N/C(=N/C23CC4CC(CC(C4)C2)C3)N2CCOCC2)CC1,-35.4,13,1.62
